Rows were chosen to be rich in hits. Some 1.1% of all compounds tested hit in one or more screens of this group.
Hsp90 inh = tumor Hsp90 inhibitors, primary screen, cell lysate, fluorescence polarization, NCI-N417 lysate | Cy3B-geldanamycin FP displacement | Heat shock protein HSP 90-alpha (Homo sapiens), P07900 | AID 429, 2006 | hit rate 0.35% among 64,000 | inhibition, % at 30 µM;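 active = inhibition above 50%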;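 also: 0% = tracer plus lysate wells and 100% = tracer alone without lysate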
TNAP act DEA = human TNAP enzyme activators, primary screen, biochemical, luminescent, intermediate phosphate acceptor level; Alkaline phosphatase, tissue-nonspecific isozyme (Homo sapiens), P05186; purified TNAP, CDP-star luminescence, 100 mM DEA, 30 min; stronger effect = higher value; scale: 0 levamisole-inhibited, 1 vehicle-only enzyme; activation factor at 20 µM; 64,000 tested, under 10 active; AID 813, 2007;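 active = activation factor of at least 2 at 20 µM, relative to controls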
Ec RNAP inh = E. coli RNAP inhibitors, biochemical | DNA-directed RNA polymerase subunit beta (Escherichia coli (strain K12)), P0A8V2 | E. coli RNA polymerase, fluorescence transcription assay | inhibition, %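 (tested at 10 µM)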 | hit rate 0.2% among 62,000 | AID 559, 2006; in the data active = inhibition above about 20%;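 also: 0% = enzyme without compound and 100% = no enzyme blank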
HePTP inhibitor = inhibitors of human HePTP phosphatase, primary screen, biochemical, absorbance, leukemia target. Tyrosine-protein phosphatase non-receptor type 7 (Homo sapiens), P35236. recombinant HePTP phosphatase activity, OD absorbance. inhibition, % at 20 µM. hit rate 0.64% among 110,000; in the data active = inhibition above about 50%;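 also: plate controls were vehicle for no effect and reference inhibitor for full effect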
MT1-MMP txn act = MT1-MMP promoter reporter activation – cell-based, luciferase luminescence, primary screen. hit rate 0.16% among 86,000. AID 750, 2007. activation factor at 10 µM. HT1080 MT1-MMP promoter luciferase reporter, overnight; stronger effect = higher value;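 active = activation factor of at least 2 for MT1-MMP transcription at 10 µM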
HER2 expr 66K = inhibitors of Her2 protein expression, primary screen, SKBR-3 cells, AlphaScreen, 66K library. AID 645, 2007. SKBR-3 HER2 protein level, 18-24 h; stronger effect = lower value. Receptor tyrosine-protein kinase erbB-2 (Homo sapiens), P04626. hit rate 0.69% among 65,000. HER2 level % of control, % at 10 µM;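 active = HER2 level under 5% of the carrier-only control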;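 also: 100% = DMSO carrier and 0% = 500 nM PU-H71 HSP90 inhibitor; lower value means stronger loss of Her2 protein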
Starred values were filed as active, the others as inactive; x = no result shown.

SMILES	Hsp90 inh	TNAP act DEA	Ec RNAP inh	HePTP inhibitor	MT1-MMP txn act	HER2 expr 66K
Cn1cnc2c1c(=O)[nH]c(=O)n2C	-4	0.9	6	8	0.9	-18*
Cc1ccc(NCC(=O)N/N=C\c2ccccc2OCC(=O)O)cc1	x	x	x	0	x	x
COc1ccc(Nc2nc(C)c3ccccc3n2)cc1	3	0.9	2	3	2.1*	84
COc1cc2c(C#N)c(N3CCN(c4ccccc4OC)CC3)nc(N)c2c(N)n1	-7	0.9	-8	-1	1.1	-4.0*
CCCSC1=N/C(=C\C=C\c2ccco2)C(=O)S1	-11	0.9	7	14	1.1	-3.4*
O=C(c1ccc(CN2CCOCC2)cc1)N1CCN(C(=O)c2ccc(CN3CCOCC3)cc2)CC1	x	x	x	3	x	x
Cn1c(C(=O)Nc2ccccc2)cc2sccc21	x	x	x	x	2.2*	x
Cc1cccc(C2CN(C)CCc3c2cc(O)c(O)c3Cl)c1 (stereo unspecified)	69*	x	x	x	x	x
COC1(/C(=C/C(=O)c2ccc(C)cc2)Nc2ccccc2)CCCCC1	x	x	x	12	x	x
CCCn1c(NC(=O)c2cccc(S(=O)(=O)N3CCCC3)c2)nc2ccccc21	-5	1	7	0	1.1	-3.3*
O=C(CSc1nnc(CNc2ccc(F)cc2)n1-c1ccccc1)N1CCOCC1	x	x	x	x	1.3	x
CC(=O)c1ccc(-n2c(C)ccc2C)cc1	x	x	x	0	x	x
CC(=O)Oc1cccc(N2C(=O)c3ccc(C(=O)Nc4cccc(C(=O)NCC(C)C)c4)cc3C2=O)c1	x	x	x	7	x	x
COC(=O)CCS(=O)(=O)c1nc(-c2ccccc2)cc(C(F)(F)F)n1	x	x	x	x	0.9	x
COc1cc(/C=C(/C#N)C(=O)Nc2cccc(Br)c2)cc([N+](=O)[O-])c1O	x	x	x	104*	x	x
CCOc1ccc(/C=N\NC(=O)c2ccc(Br)cc2)c(O)c1	x	x	x	102*	x	x
CCOC(=O)/C(C(=O)Nc1cccs1)=C1\NC(C)(C)Cc2ccccc21	x	x	x	9	x	x
COc1ccc(-c2nc(C(N)=O)c3[nH]c(=O)n(-c4cccc(Cl)c4)c3n2)cc1OC	-1	1	4	4	1.3	-12*
COC(=O)C1=C(C)NC(=O)NC1c1ccccc1Br (stereo unspecified)	x	x	x	5	x	x
O=c1c2ccccc2nc(Cc2ccccc2)n1-c1cccc2ccccc12	x	x	x	0	x	x
O=C(CN1C(=O)/C(=C/c2ccccc2Cl)SC1=S)Nc1cccc(C(=O)O)c1	x	x	x	-14	x	x
C=CCN1C(=O)/C(=C\c2ccc(-c3cccc(C(=O)O)c3)o2)C(=O)NC1=S	x	x	x	96*	x	x
CC(C)(C)c1cc(C(c2ccccc2O)N2CCOCC2)cc(C(C)(C)C)c1O (stereo unspecified)	x	x	x	10	x	x
CCOC(=O)CC(=O)CSc1nc2ccc(C)cc2cc1C#N	-7	0.9	9	1	1.5	87
Cc1cc(OCCN2CCCCC2)nc2ccccc12	-5	0.9	9	5	1.3	156
SMILES	Hsp90 inh	TNAP act DEA	Ec RNAP inh	HePTP inhibitor	MT1-MMP txn act	HER2 expr 66K
COc1ccc(N/C=C(/C2=CC(=O)C=CC2=O)[N+](=O)[O-])cc1	x	x	x	58*	x	x
O=C1CSC(c2cn(-c3ccccc3)nc2-c2ccccc2)N1Cc1ccc(Cl)cc1 (stereo unspecified)	x	x	x	74*	x	x
Cc1ccc2c(c1)C(=Cc1nc3ccccc3c(=O)n1-c1ccccc1[N+](=O)[O-])C(=O)N2	x	x	x	104*	x	x
COC(=O)c1sccc1NC(=O)c1csc(C)c1	-1	0.8	11	10	1.3	0.2*
Cc1ccc(C)c(NC(=O)C2CC(=O)N(c3ccc(Cl)cc3)C2)c1 (stereo unspecified)	x	x	x	8	x	x
COc1ccc(Nc2ccc3c(c2)=NC2(CCCCC2)[N+]=3[O-])cc1	x	0.8	2	-13	x	-56*
Cc1nn(Cc2ccc(Cl)cc2)c(C)c1N	x	x	x	x	1.2	x
Cc1cc(/C=N/NC(=O)Cc2cccc(C(F)(F)F)c2)c(C)n1-c1cccc(C(=O)O)c1	x	x	x	9	x	x
COC(=O)c1sc(NC(=O)c2oc3ccccc3c2C)nc1C	1	1	12	6	2.3*	55
CC(=O)NC1=NC(=O)/C(=C/c2cc(C)n(-c3ccc(C(=O)O)cc3)c2C)S1	x	x	x	61*	x	x
CC1=NNC(=O)C1CCC(=O)N/N=C(\C)c1cccc([N+](=O)[O-])c1 (stereo unspecified)	x	x	x	5	x	x
CCOC(=O)CCS(=O)(=O)c1nc(-c2ccccc2)cc(C(F)(F)F)n1	-2	0.9	4	-2	x	-8.7*
O=C(COc1ccc(Cl)cc1Cl)Nc1ccc2c(c1)oc1ccccc12	x	x	x	-2	x	x
C#CCSc1nc2sc3c(c2c(=O)n1CC=C)CCC3	x	x	x	25	x	x
O=C(COc1ccc(I)cc1)Nc1ccc2c(c1)oc1ccccc12	x	x	x	102*	x	x

Assay outcomes as filed in PubChem.
